Screens: PubChem BioAssay, several laboratories
NALP3 yeast inh – inhibitors of NALP3 inflammasome in yeast; Yeast reconstituted NLRP3/ASC/caspase-1, beta-gal luminescence, 24 h; inhibition, % at 10 µM; 0.39% of 330,000 active; AID 2825;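 active = inhibition of 50% or more; inactive = inhibition below 50%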;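 also: plate controls were induced DMSO wells for no effect and uninduced yeast grown without galactose for full effect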
SUMO Mot1 rescue – SUMOylation pathway inhibition by Mot1-301 growth rescue; S. cerevisiae Mot1-301 growth rescue, ATP luminescence, 38.5C; percent above DMSO median, 100 means doubled; growth rescue, % at 18.8 µM; 1% of 320,000 active; AID 2716;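 active = every valid replicate shows activation above 250% relative to neutral control wells; inactive = the rest, any valid replicate at or below 250%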;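 also: OY570 slx delta 5 strain wells were the positive control but not used for scaling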
CHT inh – human CHT choline transport inhibition; CHT-expressing cells, membrane potential dye, choline response; stronger effect = lower value; B-score at 10 µM; 0.86% of 310,000 active; AID 488975;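 active = B-score over 3 SD under the library average, and starting fluorescence ratio not unusually high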;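 also: choline stimulus applied at its EC90 after an EC20 pre-addition; B-score computed on integrated fluorescence ratio after choline addition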
Target sequence (Q9GZV3 whole entry, looked up): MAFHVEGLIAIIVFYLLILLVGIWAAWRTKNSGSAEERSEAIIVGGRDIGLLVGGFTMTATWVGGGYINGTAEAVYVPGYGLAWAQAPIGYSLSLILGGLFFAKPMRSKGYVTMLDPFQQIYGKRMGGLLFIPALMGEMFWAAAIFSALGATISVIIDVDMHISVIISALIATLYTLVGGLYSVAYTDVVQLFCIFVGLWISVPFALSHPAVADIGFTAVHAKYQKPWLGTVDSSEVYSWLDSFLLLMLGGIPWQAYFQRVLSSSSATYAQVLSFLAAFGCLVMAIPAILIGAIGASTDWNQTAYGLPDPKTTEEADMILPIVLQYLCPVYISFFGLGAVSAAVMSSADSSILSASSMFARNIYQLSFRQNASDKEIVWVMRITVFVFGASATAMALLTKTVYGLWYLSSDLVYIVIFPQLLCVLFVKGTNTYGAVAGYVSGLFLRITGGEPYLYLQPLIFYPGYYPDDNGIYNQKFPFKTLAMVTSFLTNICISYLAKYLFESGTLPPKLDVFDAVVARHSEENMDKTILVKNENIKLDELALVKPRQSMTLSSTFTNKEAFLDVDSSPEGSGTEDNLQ
A1 inh – inhibitors of the anti-apoptotic protein A1, read as caspase activation. caspase activation, % (test concentration not listed). 0.066% of 330,000 active. MEF A1-2A-BIM cells, Caspase-Glo 3/7 luminescence, 3 h; percent of clofoctol response, vehicle zero. AID 2462;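 active = over half of replicate activation scores above 10%, or exactly half above 10 with the replicate mean above 10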
NALP1 inh – NALP1 inhibition; S. cerevisiae NALP1/ASC/caspase-1 growth, X-gal OD620, 72 h; inhibition, % at 10 µM; 0.61% of 280,000 active; AID 2071; in the data active = inhibition mostly above about 24%, no sharp cut-off; inactive = mostly below about 32%
CHT allo act – allosterically activates the human high affinity choline transporter. B-score at 10 µM. 0.49% of 310,000 active. CHT-expressing cells, membrane potential dye, choline EC20; stronger effect = higher value; LV-AA mutant CHT in HEK293 cells. Q9GZV3. AID 488977;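 active = initial fluorescence not abnormally high and integrated response B-score, plate-corrected, over 3 SD above library mean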
CHT activ conf – human CHT activation, confirmatory screen | shares compounds with CHT allo act | CHT-expressing cells, membrane potential dye fluorescence (FDSS); % of choline EC20–EC90 response window; HEK293 expressing CHT LV-AA mutant; choline added at its EC20 | activation, % at 10 µM | 91% of 2,500 active;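 active = primary screen active, with duplicate mean activation above negative control mean plus 3 SD, cut at about 11% in these data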
HEK293 MP dye – CHT activator counter-screen hit in parental HEK293 cells; shares compounds with CHT allo act; membrane potential dye fluorescence (FDSS); measured after EC20 choline addition; ratio readout change at 10 µM, hits read low; 62% of 2,500 active; AID 623908;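 active = duplicate-averaged ratio beyond 3 SD from buffer wells, up or down, though filed actives are nearly all decreases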
* = called active by the depositor. The list is not random: actives were taken first. Their share in the collection is about 3%.

What do the screens show for `Cc1c(NC(=S)NC(=O)c2cccc3ccccc23)cccc1C(=O)O`?
NALP3 yeast inh: -2; SUMO Mot1 rescue: 6; CHT inh: inactive; A1 inh: 2; NALP1 inh: -1; CHT allo act: inactive

Results for CCOc1ncccc1C(=O)Nc1cccc(-c2nnc3n2CCCCC3)c1 ?
NALP3 yeast inh: 5; CHT inh: inactive; A1 inh: 0; NALP1 inh: -32; CHT allo act: inactive

Results for CCC1CCc2sc(C(=O)NCC(c3ccc(OC)cc3)N3CCCC3)cc2C1 (configuration not stated) ?
NALP3 yeast inh: 17; SUMO Mot1 rescue: 9; CHT inh: inactive; A1 inh: 1; CHT allo act: inactive; CHT activ conf: 22*; HEK293 MP dye: inactive

Results for O=C(NC1CCCC1)C(c1ccsc1)N(Cc1ccccc1)C(=O)Cc1cccs1 (configuration not stated) ?
NALP3 yeast inh: -1; SUMO Mot1 rescue: -17; CHT inh: inactive; A1 inh: 0; NALP1 inh: 6; CHT allo act: 6.9*; CHT activ conf: 43*; HEK293 MP dye: inactive

How did COc1cccc(-c2nc(CS(=O)(=O)CC(=O)NC3CCCCCC3)c(C)o2)c1 do in these assays?
NALP3 yeast inh: 10; SUMO Mot1 rescue: 36; CHT inh: inactive; A1 inh: 0; NALP1 inh: -3; CHT allo act: inactive

Results for COc1ccc(-c2nnc(-c3cccnc3)o2)cc1OC ?
NALP3 yeast inh: -4; SUMO Mot1 rescue: 501; CHT inh: inactive; A1 inh: -1; NALP1 inh: -1; CHT allo act: 7.5*; CHT activ conf: 31*; HEK293 MP dye: -32*

Results for COc1ccc(OCCOc2ccc(/C=C3\C(=N)N4N=C(C)SC4=NC3=O)cc2)cc1 ?
NALP3 yeast inh: 14; SUMO Mot1 rescue: -13; A1 inh: -1

Results for O=C(COC(=O)Cn1[nH]c(=O)c2ccccc2c1=O)NNC(=O)c1ccccc1 ?
NALP3 yeast inh: 0; SUMO Mot1 rescue: -1; A1 inh: -1

How did COc1ccccc1CN(C)C(=O)COC(=O)c1cc(C)oc1C do in these assays?
NALP3 yeast inh: 11

Results for CCC(=O)Nc1ccc2c(c1)C(=O)N(C)C2=O ?
NALP3 yeast inh: 10; SUMO Mot1 rescue: inactive; CHT inh: inactive; A1 inh: -1; NALP1 inh: 13; CHT allo act: inactive

What do the screens show for `CC(C)Sc1nc2sccc2c(=O)n1-c1ccccc1`?
NALP3 yeast inh: 24; SUMO Mot1 rescue: -13; CHT inh: inactive; A1 inh: 1; NALP1 inh: 14; CHT allo act: inactive

What do the screens show for `O=C(Cc1ccc(F)cc1)NCCS(=O)(=O)N1CCN(c2cccc(Cl)c2)CC1`?
NALP3 yeast inh: 10; SUMO Mot1 rescue: 236; CHT inh: inactive; A1 inh: 1; CHT allo act: inactive

How did CC(C)c1ccc(NC2CCCN(C(=O)c3cnsn3)C2)cc1 (configuration not stated) do in these assays?
NALP3 yeast inh: 21; SUMO Mot1 rescue: -1; CHT inh: inactive; A1 inh: 0; NALP1 inh: 8; CHT allo act: inactive

How did COc1ccc(-c2csc(NC(C)c3nc4cc(C(=O)NCCCO)ccc4n3Cc3ccc(C)cc3)n2)cc1 (configuration not stated) do in these assays?
NALP3 yeast inh: 12; SUMO Mot1 rescue: 25; CHT inh: inactive; A1 inh: -1; CHT allo act: inactive

Results for CC(C)NC(=O)c1cc2cc([N+](=O)[O-])ccc2s1 ?
NALP3 yeast inh: 22; SUMO Mot1 rescue: 53; CHT inh: inactive; A1 inh: 1; NALP1 inh: 4; CHT allo act: inactive

How did C=CCn1cc(C(=O)OCC)c(=O)c2cc(F)c(F)cc21 do in these assays?
NALP3 yeast inh: 28; SUMO Mot1 rescue: -4; CHT inh: inactive; A1 inh: 1; CHT allo act: 7*; CHT activ conf: 48*; HEK293 MP dye: -56*

How did c1ccc(-c2c[n+]3c(n2-c2ccccc2)SCC3)cc1 do in these assays?
NALP3 yeast inh: 7; SUMO Mot1 rescue: -1; CHT inh: inactive; A1 inh: -2; NALP1 inh: -1; CHT allo act: 6.6*; CHT activ conf: 49*; HEK293 MP dye: -33*

Results for O=C(Nc1ccc(-n2cnnn2)cc1)C1CCCCC1 ?
NALP3 yeast inh: 19; SUMO Mot1 rescue: 104; CHT inh: inactive; A1 inh: 1; NALP1 inh: 5; CHT allo act: 9.1*; CHT activ conf: 35*; HEK293 MP dye: -33*

Results for COc1ccc2c(c1)CCCN2C(N)=Nc1ccc(Cl)cc1 ?
NALP3 yeast inh: 3; SUMO Mot1 rescue: 16; CHT inh: inactive; A1 inh: 0; NALP1 inh: 8; CHT allo act: 6.3*; CHT activ conf: 16*; HEK293 MP dye: inactive

How did c1ccc2c(c1)N1CCN=C1N2CCN1CCCCC1 do in these assays?
NALP3 yeast inh: 3; SUMO Mot1 rescue: 1; CHT inh: inactive; A1 inh: 0; NALP1 inh: -3; CHT allo act: 9.8*; CHT activ conf: 80*; HEK293 MP dye: -80*

Results for COc1ccccc1CN1CCC(CNS(=O)(=O)c2cc(-c3onc(C)c3C)ccc2OC)CC1 ?
NALP3 yeast inh: 6; SUMO Mot1 rescue: 34; CHT inh: inactive; A1 inh: 1; NALP1 inh: 24; CHT allo act: inactive; CHT activ conf: 39*; HEK293 MP dye: -48*

How did O=C(COc1ccc([N+](=O)[O-])cc1)Nc1ccc2c(c1)OCO2 do in these assays?
NALP3 yeast inh: 6; SUMO Mot1 rescue: 3; CHT inh: inactive; A1 inh: -1; NALP1 inh: 20; CHT allo act: inactive

Results for COc1ccc(-c2c3c(=O)n(C)c(=O)n(C)c3cn2C2CCCCC2)cc1 ?
NALP3 yeast inh: 4; SUMO Mot1 rescue: -10; CHT inh: inactive; A1 inh: 0; NALP1 inh: 21; CHT allo act: 6.8*; CHT activ conf: 23*; HEK293 MP dye: inactive
